Article PMC11006913

How the values were obtained:
Assay in all cases: PBM; 200 nM protein, PBS
Conditions in all cases: dsDNA, one strand shown
HESX1 [1] = molecular target: HESX1 (Homo sapiens, UniProt Q9UBX0 95-180, R165K)
SHOX [2] = molecular target: SHOX (Homo sapiens, UniProt O15266 103-189)
ALX4 [3] = molecular target: ALX4 (Homo sapiens, UniProt Q9H161 200-286)
PRRX1 [4] = molecular target: PRRX1 (Homo sapiens, UniProt P54821 80-166, F113S)
ALX4 [5] = molecular target: ALX4 (Homo sapiens, UniProt Q9H161 200-286, Q225E)
Sequence of ALX4 (Homo sapiens, UniProt Q9H161 200-286, Q225E) (Q9H161 200-286 Q225E): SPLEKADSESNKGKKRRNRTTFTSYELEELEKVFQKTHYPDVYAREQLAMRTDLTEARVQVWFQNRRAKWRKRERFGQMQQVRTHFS

HESX1 [6] = molecular target: HESX1 (Homo sapiens, UniProt Q9UBX0 95-180)
Sequence of HESX1 (Homo sapiens, UniProt Q9UBX0 95-180) (Q9UBX0 95-180): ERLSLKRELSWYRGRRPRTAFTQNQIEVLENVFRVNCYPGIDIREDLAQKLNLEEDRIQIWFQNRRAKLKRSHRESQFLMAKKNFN

MSX2 [7] = molecular target: MSX2 (Homo sapiens, UniProt P35548 130-214, R199I)
Sequence of MSX2 (Homo sapiens, UniProt P35548 130-214, R199I) (P35548 130-214 R199I): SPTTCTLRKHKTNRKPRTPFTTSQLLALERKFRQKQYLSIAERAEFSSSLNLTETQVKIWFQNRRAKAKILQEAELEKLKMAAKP

ALX1 [8] = molecular target: ALX1 (Homo sapiens, UniProt Q15699 118-204, L144V)
Sequence of ALX1 (Homo sapiens, UniProt Q15699 118-204, L144V) (Q15699 118-204 L144V): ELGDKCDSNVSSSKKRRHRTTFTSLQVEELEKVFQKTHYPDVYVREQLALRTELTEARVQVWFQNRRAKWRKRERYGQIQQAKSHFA

SHOX [9] = molecular target: SHOX (Homo sapiens, UniProt O15266 103-189, R173C)
Sequence of SHOX (Homo sapiens, UniProt O15266 103-189, R173C) (O15266 103-189 R173C): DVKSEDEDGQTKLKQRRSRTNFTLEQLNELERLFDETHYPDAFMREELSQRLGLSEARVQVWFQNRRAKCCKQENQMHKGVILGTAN

ALX1 [10] = molecular target: ALX1 (Homo sapiens, UniProt Q15699 118-204, L144R)
Sequence of ALX1 (Homo sapiens, UniProt Q15699 118-204, L144R) (Q15699 118-204 L144R): as the sequence (Q15699 118-204 L144V) above, with V27R counted along it

PROP1 [11] = molecular target: PROP1 (Homo sapiens, UniProt O75360 56-141)
Sequence of PROP1 (Homo sapiens, UniProt O75360 56-141) (O75360 56-141): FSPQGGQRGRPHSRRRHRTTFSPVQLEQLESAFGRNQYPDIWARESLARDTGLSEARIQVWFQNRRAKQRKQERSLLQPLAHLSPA

HESX1 [12] = molecular target: HESX1 (Homo sapiens, UniProt Q9UBX0 95-180, R109Q)
Sequence of HESX1 (Homo sapiens, UniProt Q9UBX0 95-180, R109Q) (Q9UBX0 95-180 R109Q): as the sequence (Q9UBX0 95-180) above, with R15Q counted along it

PROP1 [13] = molecular target: PROP1 (Homo sapiens, UniProt O75360 56-141, R99H)
Sequence of PROP1 (Homo sapiens, UniProt O75360 56-141, R99H) (O75360 56-141 R99H): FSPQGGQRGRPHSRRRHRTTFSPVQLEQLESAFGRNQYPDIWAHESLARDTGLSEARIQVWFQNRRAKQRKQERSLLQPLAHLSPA

ALX3 = ALX3 (Homo sapiens, UniProt O95076 139-225, L168Q)
Sequence of ALX3 (O95076 139-225 L168Q): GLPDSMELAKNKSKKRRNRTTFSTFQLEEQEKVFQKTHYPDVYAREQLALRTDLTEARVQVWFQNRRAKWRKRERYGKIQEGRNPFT

HESX1 [14] = molecular target: HESX1 (Homo sapiens, UniProt Q9UBX0 95-180, P111T)
Sequence of HESX1 (Homo sapiens, UniProt Q9UBX0 95-180, P111T) (Q9UBX0 95-180 P111T): as the sequence (Q9UBX0 95-180) above, with P17T counted along it

PROP1 [15] = molecular target: PROP1 (Homo sapiens, UniProt O75360 56-141, F88S)
Sequence of PROP1 (Homo sapiens, UniProt O75360 56-141, F88S) (O75360 56-141 F88S): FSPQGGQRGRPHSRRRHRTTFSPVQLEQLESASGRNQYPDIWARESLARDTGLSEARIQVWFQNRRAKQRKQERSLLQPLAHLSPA

MSX2 [16] = molecular target: MSX2 (Homo sapiens, UniProt P35548 130-214, F161Y)
Sequence of MSX2 (Homo sapiens, UniProt P35548 130-214, F161Y) (P35548 130-214 F161Y): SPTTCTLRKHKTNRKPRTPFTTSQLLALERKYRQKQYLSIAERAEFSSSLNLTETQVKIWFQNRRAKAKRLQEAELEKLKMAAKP

HESX1 [17] = molecular target: HESX1 (Homo sapiens, UniProt Q9UBX0 95-180, F115L)
Sequence of HESX1 (Homo sapiens, UniProt Q9UBX0 95-180, F115L) (Q9UBX0 95-180 F115L): as the sequence (Q9UBX0 95-180) above, with F21L counted along it

ALX1 [18] = molecular target: ALX1 (Homo sapiens, UniProt Q15699 118-204)
Sequence of ALX1 (Homo sapiens, UniProt Q15699 118-204) (Q15699 118-204): as the sequence (Q15699 118-204 L144V) above, with V27L counted along it

PRRX1 [19] = molecular target: PRRX1 (Homo sapiens, UniProt P54821 80-166)
Sequence of PRRX1 (Homo sapiens, UniProt P54821 80-166) (P54821 80-166): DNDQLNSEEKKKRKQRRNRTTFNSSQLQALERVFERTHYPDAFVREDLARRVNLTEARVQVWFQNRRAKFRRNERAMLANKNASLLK

Sequence of HESX1 (Homo sapiens, UniProt Q9UBX0 95-180, R165K) (Q9UBX0 95-180 R165K): as the sequence (Q9UBX0 95-180) above, with R71K counted along it
Sequence of SHOX (Homo sapiens, UniProt O15266 103-189) (O15266 103-189): as the sequence (O15266 103-189 R173C) above, with C71R counted along it
Sequence of ALX4 (Homo sapiens, UniProt Q9H161 200-286) (Q9H161 200-286): as the sequence (Q9H161 200-286 Q225E) above, with E26Q counted along it
Sequence of PRRX1 (Homo sapiens, UniProt P54821 80-166, F113S) (P54821 80-166 F113S): as the sequence (P54821 80-166) above, with F34S counted along it

Sequence: TAATTGAA
- binding signal (HESX1 [1]): 12.9 upbm affinity estimate (log intensity, higher = more binding, comparable within an allelic series)
- binding signal (SHOX [2]): 12 upbm affinity estimate (log intensity, higher = more binding, comparable within an allelic series)
- binding signal (ALX4 [3]): 13.9 upbm affinity estimate (log intensity, higher = more binding, comparable within an allelic series)
- binding signal (PRRX1 [4]): 11.2 upbm affinity estimate (log intensity, higher = more binding, comparable within an allelic series)
- binding signal (ALX4 [5]): 13.2 upbm affinity estimate (log intensity, higher = more binding, comparable within an allelic series)
- binding signal (HESX1 [6]): 12.9 upbm affinity estimate (log intensity, higher = more binding, comparable within an allelic series)
- binding signal (MSX2 [7]): 12.5 upbm affinity estimate (log intensity, higher = more binding, comparable within an allelic series)
- binding signal (ALX1 [8]): 11.6 upbm affinity estimate (log intensity, higher = more binding, comparable within an allelic series)
- binding signal (SHOX [9]): 9.58 upbm affinity estimate (log intensity, higher = more binding, comparable within an allelic series)
- binding signal (ALX1 [10]): 11.3 upbm affinity estimate (log intensity, higher = more binding, comparable within an allelic series)
- binding signal (PROP1 [11]): 11.5 upbm affinity estimate (log intensity, higher = more binding, comparable within an allelic series)
- binding signal (HESX1 [12]): 9.18 upbm affinity estimate (log intensity, higher = more binding, comparable within an allelic series)
- binding signal (PROP1 [13]): 11.6 upbm affinity estimate (log intensity, higher = more binding, comparable within an allelic series)
- binding signal (ALX3): 10.6 upbm affinity estimate (log intensity, higher = more binding, comparable within an allelic series)
- binding signal (HESX1 [14]): 11.4 upbm affinity estimate (log intensity, higher = more binding, comparable within an allelic series)
- binding signal (PROP1 [15]): 7.68 upbm affinity estimate (log intensity, higher = more binding, comparable within an allelic series)
- binding signal (MSX2 [16]): 13.2 upbm affinity estimate (log intensity, higher = more binding, comparable within an allelic series)
- binding signal (HESX1 [17]): 7.71 upbm affinity estimate (log intensity, higher = more binding, comparable within an allelic series)
- binding signal (ALX1 [18]): 12.3 upbm affinity estimate (log intensity, higher = more binding, comparable within an allelic series)
- binding signal (PRRX1 [19]): 13.3 upbm affinity estimate (log intensity, higher = more binding, comparable within an allelic series)

Sequence: CTTGCGGC
- binding signal (HESX1 [1]): 6.55 upbm affinity estimate (log intensity, higher = more binding, comparable within an allelic series)
- binding signal (SHOX [2]): 7.11 upbm affinity estimate (log intensity, higher = more binding, comparable within an allelic series)
- binding signal (HESX1 [6]): 6.49 upbm affinity estimate (log intensity, higher = more binding, comparable within an allelic series)
- binding signal (SHOX [9]): 7.22 upbm affinity estimate (log intensity, higher = more binding, comparable within an allelic series)
- binding signal (HESX1 [12]): 6.47 upbm affinity estimate (log intensity, higher = more binding, comparable within an allelic series)
- binding signal (HESX1 [14]): 6.52 upbm affinity estimate (log intensity, higher = more binding, comparable within an allelic series)
- binding signal (HESX1 [17]): 6.53 upbm affinity estimate (log intensity, higher = more binding, comparable within an allelic series)

Sequence: AATTAGCG
- binding signal (HESX1 [1]): 11.8 upbm affinity estimate (log intensity, higher = more binding, comparable within an allelic series)
- binding signal (SHOX [2]): 12 upbm affinity estimate (log intensity, higher = more binding, comparable within an allelic series)
- binding signal (ALX4 [3]): 13.9 upbm affinity estimate (log intensity, higher = more binding, comparable within an allelic series)
- binding signal (PRRX1 [4]): 11 upbm affinity estimate (log intensity, higher = more binding, comparable within an allelic series)
- binding signal (ALX4 [5]): 13.1 upbm affinity estimate (log intensity, higher = more binding, comparable within an allelic series)
- binding signal (HESX1 [6]): 11.9 upbm affinity estimate (log intensity, higher = more binding, comparable within an allelic series)
- binding signal (MSX2 [7]): 12.4 upbm affinity estimate (log intensity, higher = more binding, comparable within an allelic series)
- binding signal (ALX1 [8]): 11.7 upbm affinity estimate (log intensity, higher = more binding, comparable within an allelic series)
- binding signal (SHOX [9]): 9.63 upbm affinity estimate (log intensity, higher = more binding, comparable within an allelic series)
- binding signal (ALX1 [10]): 11.3 upbm affinity estimate (log intensity, higher = more binding, comparable within an allelic series)
- binding signal (PROP1 [11]): 11.2 upbm affinity estimate (log intensity, higher = more binding, comparable within an allelic series)
- binding signal (HESX1 [12]): 8.95 upbm affinity estimate (log intensity, higher = more binding, comparable within an allelic series)
- binding signal (PROP1 [13]): 11.2 upbm affinity estimate (log intensity, higher = more binding, comparable within an allelic series)
- binding signal (ALX3): 10.4 upbm affinity estimate (log intensity, higher = more binding, comparable within an allelic series)
- binding signal (HESX1 [14]): 10.6 upbm affinity estimate (log intensity, higher = more binding, comparable within an allelic series)
- binding signal (PROP1 [15]): 7.48 upbm affinity estimate (log intensity, higher = more binding, comparable within an allelic series)
- binding signal (MSX2 [16]): 13 upbm affinity estimate (log intensity, higher = more binding, comparable within an allelic series)
- binding signal (HESX1 [17]): 7.68 upbm affinity estimate (log intensity, higher = more binding, comparable within an allelic series)
- binding signal (ALX1 [18]): 12.6 upbm affinity estimate (log intensity, higher = more binding, comparable within an allelic series)
- binding signal (PRRX1 [19]): 13.3 upbm affinity estimate (log intensity, higher = more binding, comparable within an allelic series)

Sequence: ACAATTAG
- binding signal (HESX1 [1]): 11.8 upbm affinity estimate (log intensity, higher = more binding, comparable within an allelic series)
- binding signal (SHOX [2]): 11.6 upbm affinity estimate (log intensity, higher = more binding, comparable within an allelic series)
- binding signal (HESX1 [6]): 12.1 upbm affinity estimate (log intensity, higher = more binding, comparable within an allelic series)
- binding signal (MSX2 [7]): 12.6 upbm affinity estimate (log intensity, higher = more binding, comparable within an allelic series)
- binding signal (ALX1 [8]): 11.2 upbm affinity estimate (log intensity, higher = more binding, comparable within an allelic series)
- binding signal (SHOX [9]): 9.13 upbm affinity estimate (log intensity, higher = more binding, comparable within an allelic series)
- binding signal (ALX1 [10]): 10.8 upbm affinity estimate (log intensity, higher = more binding, comparable within an allelic series)
- binding signal (PROP1 [11]): 11.1 upbm affinity estimate (log intensity, higher = more binding, comparable within an allelic series)
- binding signal (HESX1 [12]): 8.66 upbm affinity estimate (log intensity, higher = more binding, comparable within an allelic series)
- binding signal (PROP1 [13]): 11 upbm affinity estimate (log intensity, higher = more binding, comparable within an allelic series)
- binding signal (HESX1 [14]): 10.4 upbm affinity estimate (log intensity, higher = more binding, comparable within an allelic series)
- binding signal (PROP1 [15]): 7.51 upbm affinity estimate (log intensity, higher = more binding, comparable within an allelic series)
- binding signal (MSX2 [16]): 13.3 upbm affinity estimate (log intensity, higher = more binding, comparable within an allelic series)
- binding signal (HESX1 [17]): 7.42 upbm affinity estimate (log intensity, higher = more binding, comparable within an allelic series)
- binding signal (ALX1 [18]): 12 upbm affinity estimate (log intensity, higher = more binding, comparable within an allelic series)
